Reference: PubChem BioAssay
The source made the active and inactive calls. No rule for the calls is given here.

These compounds were tested against Protein kinase 7 (PK7), Plasmodium falciparum 3D7 (PF3D7_0213400) (UniProt Q7YTF7) (assay: inhibition of Plasmodium PK7 catalytic activity – biochemical, TCAMS antimalarial set, Kinase-Glo luminescence (AID 1159587)). Conditions: recombinant PfPK7, Kinase-Glo ATP depletion luminescence.
Chain of Protein kinase 7 (PK7), Plasmodium falciparum 3D7 (PF3D7_0213400) (Q7YTF7 1-343): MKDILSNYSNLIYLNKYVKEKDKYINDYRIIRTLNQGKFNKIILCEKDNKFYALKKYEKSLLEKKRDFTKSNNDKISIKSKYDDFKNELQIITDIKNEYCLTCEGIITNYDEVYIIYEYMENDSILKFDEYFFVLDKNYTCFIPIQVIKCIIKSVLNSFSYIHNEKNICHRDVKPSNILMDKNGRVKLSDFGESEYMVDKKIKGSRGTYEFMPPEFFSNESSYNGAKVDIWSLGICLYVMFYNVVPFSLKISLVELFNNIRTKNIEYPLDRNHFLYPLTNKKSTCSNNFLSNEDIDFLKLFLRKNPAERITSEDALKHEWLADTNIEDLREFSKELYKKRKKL

outcome, inactive:
CCCOc1cc2c(cc1OCCC)C(C=Cc1ccc(Cl)cc1Cl)=NC(C)C2 (stereo not given)
Cc1[nH]c(C)c(-c2ccc(Oc3cccc(C(F)(F)F)c3)cc2)c(=O)c1Br
COc1cc(Cc2cnc3nc(N)nc(N)c3c2C)cc(OC)c1OC
CCNC(=O)CCc1cccc(Br)c1
NC(N)=NC(=O)Nc1ccc(Cl)c([N+](=O)[O-])c1
Cc1ccc2ccncc2c1N
CCOc1cc2ncnc(Nc3ccc(OCc4c(Cl)cccc4Cl)c(OC)c3)c2cc1OCC
CC(=O)Oc1c(Cl)c(C)nc(C)c1-c1ccc(Oc2ccc(OC(F)(F)F)cc2)cc1
Nc1ccncc1C(=O)NCCCCN1CCN(c2nsc3ccccc23)CC1
CCCc1cc2c3c(N)nc(N)nc3ccc2n1CC
Cc1[nH]c(C)c(-c2ccc(Oc3ccc(Cl)cc3)cc2)c(=O)c1Cl
COc1ccc(Cc2c(Cl)nc3nc(N)nc(N)c3c2C)cc1
Nc1nc(N)c2c(ccc3c2ccn3Cc2ccc3c(c2)OCO3)n1
Cc1nc2nc(N)nc(N)c2c(C)c1Cc1ccc([N+](=O)[O-])cc1
C=CCn1ccc2c3c(N)nc(N)nc3ccc21
CCC(=C(CC)c1ccc(O)c(CNC2CCCCC2)c1)c1ccc(O)c(CNC2CCCCC2)c1
Nc1ncc(-c2ccc(S(=O)(=O)Nc3ccc(C(=O)N[C@@H](CCC(=O)O)C(=O)O)cc3)cc2)c(=O)[nH]1
COc1ccc2c(=O)c(Br)c(C)[nH]c2c1
CCCN(c1ccc(O)c(CN2CCCCC2)c1)c1ccc([N+](=O)[O-])cn1
Cn1c(=N)cc(-c2cccc(I)c2)c2c(=O)[nH]c(N)nc21
Cc1cc(=O)c(-c2ccc(Oc3ccc(OC(F)(F)F)cc3)cc2)c(C)[nH]1
NC(N)=NC(=O)Nc1cc(Br)c(Cl)c(C(F)(F)F)c1
Cc1cccc(Cn2ccc3c4c(N)nc(N)nc4ccc32)c1
CC(C)Cn1ccc2c3c(N)nc(N)nc3ccc21
Cc1cc(=O)c(-c2ccc(OCc3ccc(Cl)cc3)cc2)c(C)[nH]1
FC(F)(F)c1ccc2c(NCCCNc3ccnc4cc(C(F)(F)F)ccc34)ccnc2c1
Nc1nc(N)c2c(ccc3c2cnn3Cc2cccnc2)n1
CC(C)Cn1cc2c(ccc3nc(N)nc(N)c32)n1
CCCCCCCc1c(C)[nH]c2ccc(F)cc2c1=O
Cc1[nH]c(C)c(-c2ccc(Oc3ccccc3)cc2)c(=O)c1Br
CN(C)S(=O)(=O)n1ccc2c3c(N)nc(N)nc3ccc21
CCN(C)C(=O)n1ncc2c3c(N)nc(N)nc3ccc21
CCCCNCc1cc(Cl)c2ccccc2c1O
Cc1[nH]c(C)c(-c2ccc(Oc3cc(Cl)cc(Cl)c3)cc2)c(=O)c1Br
COc1ccc(-c2cnc(N)nc2N)cc1Cl
COc1cc(Cc2cnc(N)nc2N)cc(OCCCCNS(=O)(=O)C(F)(F)F)c1OC
CCC(C)c1cnc2nc(N)nc(N)c2c1C (stereo not given)
Cc1ccccc1OCCCc1c(C)nc(N)nc1N
COCCOCCOCCn1ccc2c3c(N)nc(N)nc3ccc21
Nc1nc(N)c2c(ccc3c2ccn3Cc2ccc(Br)cc2)n1
